# Results reported in PubChem BioAssay AID1851 (National Center for Advancing Translational Sciences (NCATS), 2009).
# About 5,800 (36%) of roughly 16,000 compounds were called active. Roughly 23% stayed inconclusive and do not appear here. This is one part of the list. Values without a mark were called inactive. The call rests on the fitted dose curve; in most records, active means well fitted curve in the direction sought with a large enough effect; inconclusive means small, poorly fitted or top-dose-only effect, or effect the other way; inactive means no such curve, though single readings can be large or run the other way.
# Molecular target: Cytochrome P450 2C19 (Homo sapiens) (UniProt P33261)
# Test: Cytochrome panel assay with activity outcomes
# Details: recombinant CYP, pro-luciferin dealkylation, luminescence, p450-cyp2c19; series mostly up to 57.1 µM; activity, negative = inhibition: at the top concentration
# On the % scale 0 is the no-effect control and ±100 the full control effect.
# Cytochrome P450 2C19 (Homo sapiens), sequence (P33261 whole entry, looked up): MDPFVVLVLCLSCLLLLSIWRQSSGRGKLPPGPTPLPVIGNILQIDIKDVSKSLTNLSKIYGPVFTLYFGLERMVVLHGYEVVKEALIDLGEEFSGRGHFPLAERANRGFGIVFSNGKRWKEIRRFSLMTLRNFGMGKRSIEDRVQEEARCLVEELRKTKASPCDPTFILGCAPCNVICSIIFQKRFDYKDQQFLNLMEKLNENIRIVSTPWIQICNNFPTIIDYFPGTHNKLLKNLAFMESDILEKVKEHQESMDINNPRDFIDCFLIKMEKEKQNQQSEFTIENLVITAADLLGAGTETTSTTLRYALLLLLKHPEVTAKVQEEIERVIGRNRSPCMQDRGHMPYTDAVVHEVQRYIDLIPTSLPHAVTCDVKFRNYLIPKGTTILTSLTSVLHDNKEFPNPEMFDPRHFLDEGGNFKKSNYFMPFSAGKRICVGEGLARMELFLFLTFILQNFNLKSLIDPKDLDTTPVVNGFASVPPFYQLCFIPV
Compound,AC50,"activity, negative = inhibition"
O=C(O)c1cc(=O)c2ccc(Cl)cc2[nH]1,,14.6%
C/C(CCC(=O)OC[C@@H]1O[C@H](C#Cc2ccccc2)C=C[C@@H]1Oc1ccc(C)cc1)=N/OC[C@@H](C)[C@H](OCc1ccccc1)C(C)C,,-30.1% [at 11.4 µM]
CN1Cc2c(N)cccc2[C@H](c2ccccc2)C1,inactive,
Cc1cccc(NC(=O)c2cccc(N3C(=O)C4C5CCC(C5)C4C3=O)c2)c1C (stereo unspecified),,-25.3%
CO[C@]1(NC(=O)C2SC(=C(C(N)=O)C(=O)O)S2)C(=O)N2C(C(=O)O)=C(CSc3nnnn3C)CS[C@H]21 (stereo partly specified),,-28.9% [at 25.6 µM]
Cn1c(=S)c2[nH]c(SCCCc3ccccc3)nc2n(C)c1=O,,-28.4% [at 11.4 µM]
COc1ccc(C(=O)NC(=S)NC(C)(C)C)cc1Br,3.55 µM (active),
C=CCC(C)(NCc1ccccc1)c1ccco1 (stereo unspecified),11.2 µM (active),
CCOC(=O)N/N=C1/C[C@@H](O)[C@@H](O)[C@@H]2[C@@H]3C(=O)N(c4cccc(Oc5ccccc5)c4)C(=O)[C@H]3CC[C@@H]12,,-10.2% [at 11.4 µM]
CCNc1nc(Sc2ccc(C)cc2)cc(C(F)(F)F)n1,11.2 µM (active),
Cc1cc(C(C)(C)C)c(OCCCN2CCOCC2)c(C(C)(C)C)c1,,-2.67% [at 11.4 µM]
Nc1nc(SCc2ccccc2[N+](=O)[O-])c2[nH]cnc2n1,1 µM (active),
N#Cc1cccc(NC(=O)N2CC3(CCN(C(=O)c4cc(C(F)(F)F)cc(C(F)(F)F)c4)CC3)C2)c1,0.631 µM (active),
CS(=O)(=O)Nc1cccc(-c2nc(NCCN3CCOCC3)c3ccccc3n2)c1,,-15.4%
COc1ccc(O[C@H]2C=C[C@@H](c3ccccc3)O[C@@H]2CO/N=C(\C)CCN2CCCCc3nc(C)c(C)cc32)cc1,2.51 µM (active),
CC(=O)N1CCC2(CC1)CCN(C(c1ccccc1)c1ccccc1)CC2,,-26.9%
COc1ccc(CSC2=C(C#N)C(=O)NC3(CCCCC3)S2)cc1,,-6.47% [at 11.4 µM]
C=CCN1CCc2cc(O)c(O)cc2[C@H](c2ccccc2)C1,inactive,
O=[N+]([O-])c1cccc2c[nH]nc12,,7.18%
COC(=O)c1c(C)nc2ccccc2c1C(=O)O,,3.75%
O=C(OCc1nc2ccccc2s1)c1ccc(Br)s1,0.447 µM (active),
O=C(NC12CC3CC(CC(C3)C1)C2)c1ccc(COc2ccc(Cl)cc2[N+](=O)[O-])o1,3.55 µM (active),
COc1cccc(-c2ccc3ncnc(NC4CC4)c3c2)c1,1.26 µM (active),
O=C(CSc1ccccc1C(=O)O)NCc1ccco1,,-3.72%

Compound,AC50,"activity, negative = inhibition"
c1cncc(CNc2ncnc3ccc(-c4ccoc4)cc23)c1,0.0251 µM (active),
COc1ccc2c(c1)CCC1[C@@H]2CCC2(C)[C@@H](NCCCCCCN3C(=O)C=CC3=O)CC[C@@H]12 (stereo partly specified),,-26.3%
COc1ncc2nc(C)c(=O)n(C3CC3)c2n1,,-11.7%
Cc1noc(C)c1-c1nc(N2CCN(C)CC2)c2ccccc2n1,,-7.27%
Cc1[nH]c2ccccc2c1/C=C/c1cc[n+](C)cc1,,-13.1%
CCCN1C[C@H](CSC)C[C@H]2c3cccc4[nH]cc(c34)C[C@@H]21,,-6.92% [at 25.6 µM]
O=C(O)[C@@H](c1ccccc1)[C@@H](C(=O)O)c1ccccc1,,8.57% [at 11.4 µM]
C[C@]12CC[C@H]3c4ccc(O)cc4CC[C@@H]3[C@H]1C/C(=N/O)[C@H]2O,,27.1% [at 11.4 µM]
Oc1ccc(Cc2nccc3cc(O)c(O)cc23)cc1O,,-17.6% [at 11.4 µM]
C[C@H](C(=O)c1ccccc1)[C@@H](c1ccccc1)N1CCOCC1,1.58 µM (active),
COc1ccc(/C=C2\SC(=O)N(CCNC(=O)C3CC(=O)N(c4ccccc4)C3)C2=O)cc1 (stereo unspecified),14.1 µM (active),
COc1ccc(CNc2ncnc3ccc(-c4ccc(N(C)C)cc4)cc23)c(OC)c1,3.98 µM (active),
O=C1NCC2=C1C(c1ccc(Br)cc1)Nc1ccccc1N2 (stereo unspecified),8.91 µM (active),
CCN1C(=O)c2cccc3c(NC(=O)c4cccc(N5C(=O)CCC5=O)c4)ccc1c23,,-13.5%
Cc1ccc(C(=O)NNC(=O)CSc2nnc(-c3ccncc3)n2-c2ccc(C)cc2)cc1,5.62 µM (active),
Nc1nc(Nc2ccccc2)nc2c1ncn2[C@@H]1O[C@@H](CO)[C@H](O)[C@@H]1O,,13.2%
O=C(Nn1cc(C(=O)N2CCN(c3ccccc3F)CC2)c2ccccc2c1=O)c1cnccn1,,5.4%
CCc1ccc(N(C(=O)c2ccoc2C)C(C(=O)NC2CCCC2)c2ccc(OC)cc2)cc1 (stereo unspecified),14.1 µM (active),
COc1ccc(NC(=O)N2CCCC3(CCN(C(=O)c4c(C)noc4C)CC3)C2)cc1,,6.8%
C[C@@H](C(=O)Nc1ccc2ccccc2c1)[C@@H]1C[C@@]1(C)[C@@H](NC(=O)OCc1ccccc1)c1ccccc1,3.16 µM (active),
O=C(Oc1ccccc1)N1CCC2(CCCN(c3ccc(-c4ccccc4)cc3)C2)CC1,,3%
COCC(=O)N1CCC[C@@]2(CCN(Cc3nccs3)C2)C1,,-3.18%
O=C(COC(=O)c1cccc(S(=O)(=O)N2CCOCC2)c1)Nc1nc(-c2ccccc2Cl)cs1,3.98 µM (active),
O=c1c(-c2cccc(F)c2)nc2cncnc2n1-c1ccccc1,15.8 µM (active),

Compound,AC50,"activity, negative = inhibition"
COc1ccc(N2C(=O)CC(S/C(N)=N/N=C(\C)c3cccs3)C2=O)cc1 (stereo unspecified),7.08 µM (active),
CCCNC(=O)N1CCC(C(=O)c2ccc(F)cc2)CC1,17.8 µM (active),
COC(=O)c1c(C)[nH]c(C)c1C(=O)c1ccccc1Cc1ccccc1,,-8.63%
O=C(O)CCCC[C@H]1CCSS1,,14.9%
Cc1ccc(C)c(-c2cc(C(=O)Nc3sc(C)c(C)c3C(N)=O)c3ccccc3n2)c1,2.24 µM (active),
CN(C)C[C@H]1CCC[C@@H](CN(C)C)C1=O,,19.2% [at 11.4 µM]
COCc1nc2c([nH]1)c(=O)n(C)c(=O)n2CC(C)C,,-17%
Cc1cc(=O)c2cc(Cl)ccc2[nH]1,,-7.25%
O=C(CSc1ccc(Cl)cc1)Nc1cccc(NC(=O)c2ccco2)c1,2.51 µM (active),
CCN(CCCNC(=O)CC(C(=O)N1CCc2ccccc21)n1ccnc1)c1ccccc1 (stereo unspecified),0.562 µM (active),
CCc1ccc(C(=O)CN(C#N)c2nc(C)cc(C)n2)cc1,10 µM (active),
Cn1c(=O)c(-c2ccc(F)cc2)nc2cnc(Oc3ccccc3)nc21,,30.5%
COc1cccc(C2=NOC(C(=O)NCCN3CCOCC3)C2)c1 (stereo unspecified),,-20.2%
COc1ccc(C2=NOC(C(=O)N3CCCc4ccccc43)C2)cc1 (stereo unspecified),15.8 µM (active),
CC(=O)Nc1ccc(OC[C@@H](O)CNC(C)C)cc1,,27.7% [at 25.6 µM]
CCCNC(=O)OC[C@H]1O[C@@H](CCO/N=C2/[C@H]3O[C@@H]3[C@@H](O)[C@H]3[C@H]2CCn2c(=O)n(-c4ccccc4)c(=O)n23)C=C[C@@H]1Oc1ccc(OC)cc1,,-3.58% [at 11.4 µM]
COc1cccc(CSCC(=O)O)c1,,-7.72% [at 11.4 µM]
O=C(c1ccccc1NS(=O)(=O)c1cccc([N+](=O)[O-])c1)N1CCOCC1,,-8.87%
CC1=CC(C)(C)NC(=S)N1c1cccc(C)c1,3.98 µM (active),
COc1ccccc1-c1cncnc1NCc1cccc(C)c1,0.398 µM (active),
CCC(C)NC(=O)c1c(C)cc(=O)oc1C (stereo unspecified),,41.3%
CCNCc1cc(OCC)c(OCC(=O)NCCc2ccccc2)cc1Cl,1.58 µM (active),
O=C(O)c1cc(-c2ccncc2)nc2ccccc12,,15.6% [at 11.4 µM]
Cc1ccc(C(=O)Nc2cc(Cl)ccc2OC(=O)c2ccc(C)cc2)cc1,11.2 µM (active),

Compound,AC50,"activity, negative = inhibition"
COc1cccc(-n2ccnc2SCC(=O)Nc2nccs2)c1,8.91 µM (active),
CCOC(=O)C1=C(C)NC(C)=C(C(=O)OCC)C1c1sccc1C,1.78 µM (active),
Cc1ccc(-n2c(-c3cc(C)n(C)n3)n[nH]c2=S)cc1,,17.3%
CCOc1ccc(-c2c[n+](=O)c3c(n2[O-])CCCC3)c(OCC)c1,inactive,
CCCCOC(=O)Nc1ccccc1C(=O)OC,14.1 µM (active),
O=S(=O)(Nc1nc(-c2sccc2Cl)cs1)c1cc(Cl)ccc1Cl,0.2 µM (active),
COc1ccccc1N1CCN(C(=O)C(NS(=O)(=O)c2cccs2)c2ccccc2)CC1 (stereo unspecified),3.16 µM (active),
C/C(CCN1CCCc2nc(C)c(C)cc21)=N\OC[C@@H](O)[C@@H]1O[C@@H]2OC(C)(C)O[C@@H]2[C@H]1O,,-36.9% [at 11.4 µM]
Cc1c(Cl)c([N+](=O)[O-])nn1Cc1ccc(C(=O)N/N=C\c2cccc(Br)c2)o1,1.12 µM (active),
COc1ccccc1CN1CCC2(CC1)CCN(C(=O)c1ccco1)CC2,,-17.8%
CCCc1ccc(Oc2cc(C)nc(N3CCOCC3)n2)cc1,11.2 µM (active),
O=C(O)C(=O)/C=C(\O)c1ccc(Br)cc1,,29% [at 11.4 µM]
C/C(=C\c1ccc(Cl)cc1)C(C)(C)C(=O)O,,-25.9% [at 11.4 µM]
O=C1[C@H]2[C@H]3[C@H](O)[C@H](O)C/C(=N/OC[C@@H](O)COCc4ccco4)[C@@H]3CC[C@@H]2C(=O)N1C1CCCCC1,,9.78% [at 11.4 µM]
CSc1nc2ccccc2cc1/C=C(\C#N)c1ccc(Cl)cc1Cl,22.4 µM (active),
CCC#CCOCC(=O)Nc1ccccc1,,1.66%
Cc1ccc(S(=O)(=O)/C(C#N)=C/c2c(N3CC(C)OC(C)C3)nc3ccccn3c2=O)cc1 (stereo unspecified),14.1 µM (active),
O=S(=O)(NCc1cc(-c2ccccc2Cl)no1)c1ccccc1,0.158 µM (active),
COc1cccc(-c2nccc(NCc3cnc(C)cn3)n2)c1,,-39.6%
CCN(CC(=O)Nc1ccc([N+](=O)[O-])cc1OC)c1ccccc1,5.62 µM (active),
O=C(NCc1cccnc1)C1COc2ccccc2O1 (stereo unspecified),8.91 µM (active),
CCCCC(C=O)NC(=O)C(CC(C)C)NC(=O)OCc1ccccc1 (stereo unspecified),10 µM (active),
CN(C)CCSCCO,,28.5% [at 11.4 µM]
O=C(c1ccncc1)N1CCC2(CC1)CCN(c1ncccn1)CC2,2.51 µM (active),
